The full ranking holds about 140,000 sequences; the median of “enrichment ratio after two sorts for PhoP signalling” is about 0, and the highest 2% start at about 11. The full list was thinned out, with the highest values kept by preference.
B1: PhoQ; a variant is named by its letters at X, in order, P23837 (parent)
chain: MKKLLRLFFPLSLRVRFLLATAAVVLVLSLAYGMVALIGYSVSFDKTTFRLLRGESNLFYTLAKWENNKLHVELPENIDKQSPTMTLIYDENGQLLWAQRDVPWLMKMIQPDWLKSNGFHEIEADVNDTSLLLSGDHSIQQQLQEVREDDDDAEMTHSVAVNVYPATSRMPKLTIVVVDTIPVELKSSYMVWSWFIYVLSANLLLVIPLLWVAAWWSLRPIEALAKEVRELEEHNRELLNPATTRELTSLVRNLNRLLKSERERYDKYRTTLTDLTHSLKTPLXXLQXXLRSLRSEKMSVSDAEPVMLEQISRISQQIGYYLHRASMRGGTLLSRELHPVAPLLDNLTSALNKVYQRKGVNISLDISPEISFVGEQNDFVEVMGNVLDNACKYCLEFVEISARQTDEHLYIVVEDDGPGIPLSKREVIFDRGQRVDTLRPGQGVGLAVAREITEQYEGKIVAGESMLGGARMEVIFGRQHSAPKDE

Variants of: B1
Assay: enrichment ratio after two sorts for PhoP signalling (ratio (wild type AVST 3.29)); higher = more functional
Conditions: with PhoP (E. coli)

| Variant | enrichment ratio |
| --- | --- |
| IDWP | ≤ 0.25 |
| HREC | ≤ 0.25 |
| GNSH | 1.23 |
| IQIR | ≤ 0.25 |
| DTPS | ≤ 0.25 |
| GPWS | ≤ 0.25 |
| ESVV | ≤ 0.25 |
| CSLA | 2.15 |
| CSLT | 11.7 |
| CSLY | 0.296 |
| CSFT | ≤ 0.25 |
| CSLP | ≤ 0.25 |
| CSLS | 21.9 |
| NPIK | ≤ 0.25 |
| DVWP | ≤ 0.25 |
| DDAS | ≤ 0.25 |
| MCAH | 2.04 |
| MKAH | ≤ 0.25 |
| QEAH | ≤ 0.25 |
| NEAH | ≤ 0.25 |
| SEAH | 31.6 |
| GVAH | 0.601 |
| MVTH | 2.25 |
| SFAH | ≤ 0.25 |

| Variant | enrichment ratio |
| --- | --- |
| MEAH | 28.9 |
| TEAH | 40 |
| MVAH | 12.3 |
| HPAH | ≤ 0.25 |
| YETW | ≤ 0.25 |
| REHR | ≤ 0.25 |
| VKCV | ≤ 0.25 |
| MGTW | ≤ 0.25 |
| FNVE | ≤ 0.25 |
| NWYH | ≤ 0.25 |
| HLAW | ≤ 0.25 |
| VCYP | ≤ 0.25 |
| MRAI | ≤ 0.25 |
| TEFK | 1.68 |
| MFLG | 0.27 |
| MPLG | ≤ 0.25 |
| HYLG | ≤ 0.25 |
| HELA | ≤ 0.25 |
| HPLG | ≤ 0.25 |
| MELG | 22.3 |
| NELG | 2.34 |
| HELG | 12.3 |
| TELG | 27.4 |
| EFRW | ≤ 0.25 |

| Variant | enrichment ratio |
| --- | --- |
| YYAI | ≤ 0.25 |
| AISP | ≤ 0.25 |
| SFQS | ≤ 0.25 |
| NRHR | ≤ 0.25 |
| MSNW | ≤ 0.25 |
| PCTN | ≤ 0.25 |
| TDQW | ≤ 0.25 |
| LVST | ≤ 0.25 |
| RVEC | ≤ 0.25 |
| AVTF | 11.4 |
| LTTF | ≤ 0.25 |
| ADTF | ≤ 0.25 |
| YTTF | ≤ 0.25 |
| ATTF | 18.8 |
| AHTF | ≤ 0.25 |
| CTTF | ≤ 0.25 |
| ASHF | ≤ 0.25 |
| AVHF | ≤ 0.25 |
| ASTF | 11.8 |
| CITF | ≤ 0.25 |
| CSTF | 15.8 |
| QRGI | ≤ 0.25 |
| VSMY | ≤ 0.25 |
| YGPL | ≤ 0.25 |

| Variant | enrichment ratio |
| --- | --- |
| AGVR | ≤ 0.25 |
| TLEC | ≤ 0.25 |
| VESY | ≤ 0.25 |
| YITC | ≤ 0.25 |
| QKNA | ≤ 0.25 |
| AITF | 15 |
| AKTF | 2.43 |
| KSTF | ≤ 0.25 |
| IPNS | ≤ 0.25 |
| WFEY | ≤ 0.25 |
| AYPG | ≤ 0.25 |
| TDTK | ≤ 0.25 |
| TDLA | 14 |
| TDYI | ≤ 0.25 |
| TDLT | 7.28 |
| TDTI | 14.6 |
| LTLS | ≤ 0.25 |
| CDLS | ≤ 0.25 |
| TDTH | 8.19 |
| TDLN | 14.9 |
| LTLN | ≤ 0.25 |
| TDLS | 18 |
| KDLN | ≤ 0.25 |

From a collection of fitness landscapes (doi:10.1126/science.1257360)
